Laboratory results: PubChem BioAssay (NCATS)
Where “and” joins values, the source holds several entries; their conditions need not be identical. Equal entries are not always repeated. Inconclusive results are not listed.

Experiment: qHTS Assay for Lipid Storage Modulators (AID 1519)
Conditions: Drosophila S3 cells, BODIPY lipid droplet/cell ratio, laser cytometry; measured here: cell count channel max response; cells loaded with oleic acid
Procedure, shortened: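 Cells seeded at 5,000 per well were treated with compounds over a concentration series and loaded with oleic acid (400 uM, as added). Lipid droplet fluorescence (488 nm excitation, 500-530 nm channel) was read by laser-scanning cytometry and normalized to 20 uM Triacsin C.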

Point of comparison: `COCCNc1ncnc2ccc(-c3ccccc3CN(C)C)cc12`, max response 13.6%. Against it:
- CN1CCCC[C@@H]1CCN1c2ccccc2Sc2ccc(S(C)=O)cc21 (some centres undefined) — lower, -6.84%
- CN(Cc1ccco1)c1ccnc(-c2cccc(NS(C)(=O)=O)c2)n1 — higher, 18.7%
- Cc1cccc(CNc2ncncc2-c2ccccc2C(F)(F)F)c1 — lower, -2.27%
- COc1ccccc1-c1ccc2ncnc(N(C)C)c2c1 — lower, -12.6%
- COc1cccc(Nc2ncc3nc(C)c(=O)n(CCC#N)c3n2)c1 — lower, -22.6%
- Cn1cccc1C(=O)N1CCC2(CC1)CN(Cc1cc(C(F)(F)F)cc(C(F)(F)F)c1)C2 — lower, -0.271%
- COc1ccc2[nH]cc(CCNc3ncnc4ccc(-c5ccc(C(=O)N(C)C)cc5)cc34)c2c1 — lower, -23.3%
- CN(C)Cc1ccccc1-c1ccc2ncnc(NCc3ccccc3)c2c1 — higher, 19.6%
- Cc1cccc(CNc2cc(-c3ccc(C(=O)N(C)C)cc3)ncn2)c1 — lower, 0.996%
- COc1ccc2[nH]cc(CCNc3cc(-c4ccoc4)ncn3)c2c1 — lower, 6.67%
- Cc1cccc(CNc2ccnc(-c3ccc(C(=O)N(C)C)cc3)n2)c1 — lower, -6.92%
- CN(C)Cc1ccccc1-c1nc(N(C)Cc2ccco2)c2ccccc2n1 — higher, 17.4%
- Cc1cccc(CNc2nc(-c3ccoc3)nc3ccccc23)c1 — lower, -24.1%
- Cc1occc(=O)c1O — lower, 0.823%
- CNc1nc(-c2ccccc2OC)nc2ccccc12 — lower, -10.6%
- COc1ccccc1-c1cncnc1NCc1cccc(C)c1 — lower, 7.88%
- CC(=O)N1CCC2(CC1)CCN(c1ccncc1)CC2 — lower, -6.73%
- Cc1nc2cnc(N(C)C)nc2n(Cc2cccs2)c1=O — lower, 10.1%
- c1ccc2c(Nc3ccncc3)nc(-c3ccoc3)nc2c1 — lower, 5.31%
- COCC(=O)N1CCC2(CCN(Cc3ccncc3)CC2)CC1 — lower, 13.5%
- CS(=O)(=O)Nc1cccc(-c2nc(N3CCOCC3)c3ccccc3n2)c1 — lower, -24.3%
- COS(C)(=O)=O — lower, -1.86%
- Cc1cccc(CNc2nc(-c3cccc(NS(C)(=O)=O)c3)nc3ccccc23)c1 — lower, -11.9%
- CNc1ncnc2ccc(-c3ccccc3OC)cc12 — lower, 0.392%
- N#CCCn1c(=O)cnc2cnc(N3CCNCC3)nc21 — higher, 14.3%
- CC(C)NC(=O)N1CCC2(CC1)CCN(C(=O)c1cnccn1)CC2 — higher, 15.3%
- COc1ccc2[nH]cc(CCNc3ncnc4ccc(-c5ccccc5CN(C)C)cc34)c2c1 — lower, -2.58%
- COCCNc1nc(-c2cccc(OC)c2)nc2ccccc12 — lower, 5.13%
- CN(C)c1ccc(-c2cc(NCc3cccnc3)ncn2)cc1 — higher, 14.7%
- COc1ccc2[nH]cc(CCNc3ncncc3-c3ccccc3CN(C)C)c2c1 — lower, -0.105%
- Cc1ccccc1-c1nc(-n2ccnc2)c2ccccc2n1 — lower, -6.87%
- COc1ccccc1CNc1ccnc(-c2ccccc2C(F)(F)F)n1 — lower, -3.33%
- COc1ccccc1-c1nc(NCc2cnc(C)cn2)c2ccccc2n1 — lower, 6.96%
- COc1ncc2nc(-c3ccc(Cl)cc3)c(=O)n(-c3ccccc3)c2n1 — lower, 12%
- COc1ccc(C(=O)N2CCC3(CCN(C(=O)Nc4cccc(F)c4)CC3)CC2)cc1 — higher, 13.8%
- Cc1cccc(CNc2ccnc(-c3ccccc3CN(C)C)n2)c1 — lower, -8.06%
- CN1[C@@H]2CC[C@H]1CC(OC(=O)[C@@H](O)c1ccccc1)C2 (some centres undefined) — lower, 4.94%

With `CC1=CC(=O)CC(C)(C)C1(O)/C=C/C(C)=C\C(=O)O` (centres undefined) the max response was 12.7% and 14.4%.
